Bioassay records as filed in PubChem.
CYP2C19 inhib – human CYP2C19 inhibition | inhibition, % at 5 µM | 96,000 tested, 21% active | AID 778 | CYP2C19 Supersomes, luciferin-H EGE luminescence, 30 min | P33261;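 active means CYP2C19 inhibition above a set limit at 5 µM in the primary screen, cut at about 50% in these data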
CYP2C9 inhib – blocks human cytochrome P450 2C9; inhibition, % at 5 µM; P11712; 96,000 tested, 20% active; CYP2C9 Supersomes, luciferin-H conversion, luminescence; AID 777;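 active means blocking of liver enzyme CYP2C9 beyond about 50% at 5 µM, limit read from the data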
Target sequence (P11712 whole entry, looked up): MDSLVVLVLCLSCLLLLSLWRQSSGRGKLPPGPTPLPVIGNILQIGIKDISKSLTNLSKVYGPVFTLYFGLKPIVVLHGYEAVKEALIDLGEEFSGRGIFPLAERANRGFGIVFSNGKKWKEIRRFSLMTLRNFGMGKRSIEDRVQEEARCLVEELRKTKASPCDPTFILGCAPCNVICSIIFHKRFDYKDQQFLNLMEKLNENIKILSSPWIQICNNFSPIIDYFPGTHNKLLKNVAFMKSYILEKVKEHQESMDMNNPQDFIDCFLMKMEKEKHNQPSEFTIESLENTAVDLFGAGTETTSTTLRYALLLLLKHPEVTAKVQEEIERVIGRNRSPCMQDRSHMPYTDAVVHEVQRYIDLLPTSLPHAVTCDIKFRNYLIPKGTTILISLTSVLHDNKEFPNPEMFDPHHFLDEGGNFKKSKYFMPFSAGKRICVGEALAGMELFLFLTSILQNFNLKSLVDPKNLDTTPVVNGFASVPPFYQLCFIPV
Plk1 PBD FP – blocks phosphopeptide binding to human Plk1 polo box domain; P53350; Plk1 PBD phosphopeptide binding, fluorescence polarization; inhibition, %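 (tested at about 20 µM)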; 97,000 tested, 0.13% active; in the data active means inhibition above about 34%, passing the limit was not always enough
PLK1 inh – inhibitors of human PLK1 kinase | inhibition, % at 10 µM | recombinant PLK1 kinase, TR-FRET peptide phosphorylation | P53350 | 97,000 tested, 0.53% active;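 active means inhibition of 50% or more in the single-concentration screen; inactive means inhibition below 50%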
CYP2C9 act – activators of human CYP2C9; P11712; recombinant CYP2C9, luciferin-H conversion, luminescence; active compounds read high; factor 1 = untreated enzyme, 0 = blocked; activation factor at 5 µM; 96,000 tested, 1.4% active; AID 1024;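 active means activation factor of 2 or more for CYP2C9 at a 5 µM dose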
CYP2C19 act – cytochrome P450 2C19 (human) activation. P33261. recombinant CYP2C19, luciferin-H EGE luminescence; active compounds read high; 0 = fully inhibited enzyme, 1 = untreated enzyme. activation factor at 5 µM. 96,000 tested, under 10 active. AID 1025;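 active means activation factor of at least 2 at 5 µM in the primary screen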
Large screens that a line does not name were inactive. Shown are actives, neighbours in structure and some others; about 28% of the full set was active somewhere.

O=C(c1ccncc1)c1nccn1-c1ccccn1	CYP2C19 inhib 75.2, CYP2C9 inhib 81.2
COC(=O)c1ccc(CSc2nnc(Nc3ccc(C)cc3)s2)o1	none
COC(=O)c1cc2occc2n1Cc1c(F)cccc1Cl	none
Cc1c(O)c(CN2CCCCC2)cc2c3c(c(=O)oc12)CCC3	CYP2C9 inhib 70
O=c1oc2ccccc2c2c1SC(C(F)(F)F)C2 (configuration not stated)	none
CCC(=O)NCCc1c[nH]c2ccccc12	none
COc1ccc(-c2nnc(SCC(=O)c3ccc(C)o3)o2)cc1	none (no result: CYP2C19 inhib, CYP2C9 inhib, CYP2C9 act, CYP2C19 act)
COc1cc(NC(=O)c2cccs2)c(OC)cc1NC(=O)CCn1nnc2ccccc21	none
COc1cccc(N2C(=O)C3CCCN3C2c2ccc(Cl)cc2)c1 (configuration not stated)	CYP2C19 inhib 68.8, CYP2C9 inhib 50.1
O=c1c2ccccc2ncn1Cc1nc2ccccc2s1	CYP2C19 inhib 81.7, CYP2C9 inhib 77.3 (no result: Plk1 PBD FP, PLK1 inh)
N#CC1=C(N)c2ccccc2CC12CCCCC2	CYP2C9 inhib 78
O=C(Nc1nc(-c2ccccc2)cs1)C1COc2ccccc2O1 (configuration not stated)	none
N#Cc1nc(-c2cccs2)oc1NCc1ccc(Cl)cc1	none (no result: Plk1 PBD FP, PLK1 inh)
Cc1nonc1NC(=O)CSc1nnc(-c2ccoc2C)n1CC(C)C	CYP2C19 inhib 76
COc1ccc(C)c(S(=O)(=O)Nc2ccc(OCC(=O)O)cc2)c1	none
Cc1cc2c(C)ccc(C)c2nc1SCC(=O)c1cccs1	CYP2C9 inhib 55
O=C(O)C1CC(=O)N(Cc2ccc3c(c2)OCO3)C1 (configuration not stated)	none
O=C(C1CC1)N1CCc2cc(S(=O)(=O)NCCC3=CCCCC3)ccc21	none
Cc1ccccc1-c1ccc(=O)n(CC(=O)Nc2ccc(N3CCOCC3)cc2)n1	none (no result: Plk1 PBD FP, PLK1 inh)
COc1ccc(-c2cc(C(F)(F)F)c3c(=O)n(-c4ccccc4)[nH]c3n2)cc1	CYP2C9 inhib 62.7
COc1ccc(OCC(=O)c2c(O)c3ccccc3oc2=O)cc1	CYP2C9 inhib 78
CCOC(=S)N/C(=N\S(=O)(=O)c1ccccc1)c1ccccc1	none (no result: CYP2C19 inhib, CYP2C9 inhib, CYP2C9 act, CYP2C19 act)
O=C(CCCSc1nnnn1-c1cccc2ccccc12)c1ccc(F)cc1	CYP2C9 act 2.4
O=C(CNC(=O)c1cccc(Br)c1)NCCc1nc2ccccc2[nH]1	none
COc1ccc(C(C[N+](=O)[O-])c2c(-c3ccccc3)cc3ccccn23)cc1 (configuration not stated)	CYP2C19 inhib 75, CYP2C9 inhib 74
CN1CCN(c2ccc(C(=O)c3ccc(F)cc3)cc2)CC1	CYP2C19 inhib 52
C=CCn1c(SCC(=O)NCc2ccc3c(c2)OCO3)nc2scc(-c3ccccc3)c2c1=O	CYP2C9 inhib 54.5
Cc1ccc(CN2CCN(C(=O)c3ccco3)CC2)cc1	none (no result: CYP2C19 inhib, CYP2C9 inhib, CYP2C9 act, CYP2C19 act)
COc1ccc(N2C(=O)C3C4C=CC(C5CC45)C3C2=O)c([N+](=O)[O-])c1 (configuration not stated)	CYP2C9 act 2
CCOC(=O)COc1ccc(S(=O)(=O)N2CCN(c3ccc(F)cc3)CC2)cc1	CYP2C9 inhib 50.5
CCCCNc1nc(CC)c2c(c1C#N)CCCC2	none
COc1ccc(OC)c2sc(NC(=O)c3ccc(S(=O)(=O)N(C)C)cc3)nc12	none
CCC(=O)N1CCc2cc(Br)cc(S(=O)(=O)NCC3CCCN3CC)c21 (configuration not stated)	none (no result: Plk1 PBD FP, PLK1 inh)
O=C(c1ccc(NS(=O)(=O)c2ccccc2)cc1)N1CCN(Cc2ccc3c(c2)OCO3)CC1	CYP2C9 inhib 94
O=C(OCc1cc(=O)n2c(n1)sc1ccccc12)c1ccc2c(=O)n3c(nc2c1)CCC3	CYP2C9 inhib 75.9 (no result: Plk1 PBD FP, PLK1 inh)
Cc1ccc(CCN2CC(C(=O)NCCCN3CCOCC3)CC2=O)cc1 (configuration not stated)	none
O=C(c1ccco1)N1CCN(c2ccc(S(=O)(=O)N3CCCC3)cc2)CC1	none
COC(=O)c1cnc(SC)nc1C	none
COC(=O)c1ccc(-n2nnnc2SCC(=O)N2CCCCC2)cc1	CYP2C9 inhib 55
Cc1cc(NC(=O)CS(=O)(=O)c2cn(Cc3ccc(F)cc3)c3ccccc23)no1	none
CC(C)Oc1ccc(/C=N/NC(=O)C2CCCN2S(=O)(=O)c2ccc(Cl)cc2)cc1 (configuration not stated)	none
CCN(CC(=O)NCc1ccc(F)cc1)Cc1nc2cc(Cl)ccc2c(=O)[nH]1	CYP2C9 inhib 60
O=C(Cc1coc2ccc3ccccc3c12)N1CCN(c2ncccn2)CC1	CYP2C19 inhib 60.7, CYP2C9 inhib 55.1
COc1ccc(OC)c(NC(=O)CCN2CCN(Cc3ccccc3)CC2)c1	none
O=C(NC1CCCC1)C(c1ccccn1)N(C(=O)c1csnn1)C1CC1 (configuration not stated)	none
Cc1ccc(NS(=O)(=O)c2cc(C(=O)N3CCOCC3)ccc2C)cc1C	none
COCCNC(=O)c1c[nH]c2ccc(OC)cc2c1=O	none
COC(=O)c1[nH]c2ccc(Cl)cc2c1NC(=O)CCN1CCN(C2CCCCC2)CC1	CYP2C19 inhib 55
COc1cc(C(C#N)N2CCOCC2)ccc1O (configuration not stated)	none
Cc1c(C)n(CC(O)CN2C(=O)c3ccccc3S2(=O)=O)c2ccccc12 (configuration not stated)	CYP2C19 inhib 98.1, CYP2C9 inhib 97.1
O=c1cc(N2CCN(Cc3ccccc3)CC2)[nH]c(=O)n1-c1ccc(Br)cc1	none
Cn1c(=O)[nH]c(=O)c2c1nc(N1CCOCC1)n2CC(O)COc1ccccc1 (configuration not stated)	CYP2C9 inhib 75
Cc1csc(NC(=O)CNC(=O)OCc2ccccc2)n1	none
ON1C2CCCCC2N(O)C1c1c(F)c(F)c(F)c(F)c1F (configuration not stated)	none
c1ccc2[nH]c(SCc3cscn3)nc2c1	CYP2C19 inhib 91
N=C1C(c2nc3ccccc3s2)=C(O)CN1Cc1ccco1	none
CN(Cc1ccccc1)C(=O)CCC(=O)N(C)Cc1ccccc1	none
Cc1noc(C)c1COc1cccc(C(=O)Nc2ccc(C#N)cc2)c1	none
CCOc1ccccc1NC=C1C(=O)OC(C)(C)OC1=O	CYP2C9 act 2
CCOC(=O)c1nn(-c2ccc(C)cc2)cc1C(=O)c1ccccc1	CYP2C19 inhib 66
